The text below walks through data of PubChem BioAssay (NCI).

A short description of assay [1]: NCI Yeast Anticancer Drug Screen. Data for the mec2-1 strain (AID 157). The following applies: S. cerevisiae mec2-1 strain, active compounds read high. Put shortly: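 Readout is yeast growth inhibition, normalised to vehicle-treated controls, in the mec2-1 strain exposed to compound.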
The nature of assay [2]: NCI Yeast Anticancer Drug Screen. Data for the sgs1 mgt1 strain (AID 161).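 Note: 0% = growth of cultures given vehicle only.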 The following applies: S. cerevisiae sgs1 mgt1 strain, active compounds read high. A digest of the protocol: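 Compounds are added to genetically altered yeast, and growth is compared with cultures given vehicle alone to give percent inhibition.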
Assay [3] is described as follows: NCI Yeast Anticancer Drug Screen. Data for the cln2 rad14 strain (AID 165).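 Note: 0% = growth equal to vehicle treated cultures.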 The following applies: S. cerevisiae cln2 rad14 strain, active compounds read high. Put shortly: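 Relative to vehicle controls, growth inhibition of compound-treated cln2 rad14 yeast was recorded.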
Assay [4] in a line: NCI Yeast Anticancer Drug Screen. Data for the bub3 strain (AID 167). The following applies: S. cerevisiae bub3 mutant strain, active compounds read high. A digest of the protocol: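 Yeast carrying a defined mutation is treated with each compound, and growth is compared with that of vehicle-exposed cells to give inhibition.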
A short description of assay [5]: NCI Yeast Anticancer Drug Screen. Data for the mlh1 rad18 strain (AID 175). The following applies: S. cerevisiae mlh1 rad18 strain growth inhibition, active compounds read high. A digest of the protocol: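 Test agents were incubated with a yeast strain of defined genotype (DNA damage repair defect). Inhibition of growth was derived by comparison with vehicle-exposed cultures.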

Assay [6] is described as follows: NCI Yeast Anticancer Drug Screen. Data for the rad50 strain (AID 155).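 Note: 0% = growth of vehicle-only cultures of the same strain.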 The conditions noted are these: S. cerevisiae rad50 strain growth inhibition, active compounds read high. A digest of the protocol: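 Genetically altered yeast (DNA repair pathway); compound treatment; growth inhibition vs vehicle ctrl.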
Setting [7] is: at 5.0 µM (retest, dose inferred, filed as 0.5).
Setting [8] is: at 50.0 µM (retest, dose inferred, filed as 5.0).

Each structure is given as a SMILES string. “And” between values parts separate entries of the source, which are not always exact repeats. Equal entries are not always repeated. About 79,000 compounds went through this panel and 15% of them were active in at least one assay; those are over-represented in the sample as a whole. Values without a mark were called inactive. The source made the active and inactive calls. Cut-off read from the data, not from the text of the source: active = growth inhibition above about 70%; inactive = the rest.

For `C/C(=N\NC(=S)N1CCN(c2cnccn2)CC1)c1ccccn1`, the growth inhibition was 23% in assay [1] (setting [7]); 99% (active) in assay [1] (setting [8]); 89.9% (active) in assay [1] (at 50.0 µM); 19% in assay [2] (setting [7]); 99% (active) in assay [2] (setting [8]); 86.1% (active) in assay [2] (at 50.0 µM). Besides, the growth inhibition is 10% in assay [3] (setting [7]); 99% (active) in assay [3] (setting [8]); 88.2% (active) in assay [3] (at 50.0 µM); 30% in assay [4] (setting [7]); 99% (active) in assay [4] (setting [8]); 85.3% (active) in assay [4] (at 50.0 µM). Moreover, the results for the growth inhibition in assay [5] (setting [7]), in assay [5] (setting [8]) and in assay [5] (at 50.0 µM) were 28%, 99% (active) and 91.7% (active), respectively.
For the compound `ONC(=Nc1ccccc1)c1ccccc1`, the growth inhibition in assay [6] (setting [7]) was -137%; in assay [6] (setting [8]), 73% (active); in assay [6] (at 50.0 µM), 95.4% (active); in assay [2] (setting [7]), -55%; in assay [2] (setting [8]), 78% (active); in assay [2] (at 50.0 µM) it was 96.3% (active). Moreover, the growth inhibition was -58% in assay [3] (setting [7]); 86% (active) in assay [3] (setting [8]); 96.6% (active) in assay [3] (at 50.0 µM); -66% in assay [4] (setting [7]); 35% in assay [4] (setting [8]); 95.2% (active) in assay [4] (at 50.0 µM). Also, the growth inhibition in assay [5] (setting [7]) is -120%; in assay [5] (setting [8]) it was 75% (active); in assay [5] (at 50.0 µM), 97.9% (active).
Take `OCCc1ccc(-n2cnc3c(Nc4ccc(Cl)cc4)ncnc32)cc1`: the growth inhibition in assay [1] (setting [7]) is -4%; in assay [1] (setting [8]), 95% (active); in assay [1] (at 50.0 µM), 43%; in assay [2] (setting [7]), -4%; in assay [2] (setting [8]), 91% (active); in assay [2] (at 50.0 µM), 44.8%. In addition, the growth inhibition was -18% in assay [3] (setting [7]); 94% (active) in assay [3] (setting [8]); 17.8% in assay [3] (at 50.0 µM); 7% in assay [4] (setting [7]); 96% (active) in assay [4] (setting [8]); 83.8% (active) in assay [4] (at 50.0 µM). Besides, the growth inhibition in assay [5] (setting [7]) was 3%; in assay [5] (setting [8]), 95% (active); in assay [5] (at 50.0 µM) it was 47%.
Regarding `OCC(O)C(O)C(O)CO` (stereo not drawn), the growth inhibition in assay [6] (at 50.0 µM) was -5.35% and 10.4% and 7.75%; in assay [1] (at 50.0 µM), -8.1% and 4.3% and 14%; in assay [2] (at 50.0 µM) it was -16% and 7.05% and 14.4%; in assay [3] (at 50.0 µM), 4.25% and 2.85% and 13.9%; in assay [4] (at 50.0 µM) it was -45.7% and -5.45% and 0.05%; in assay [5] (at 50.0 µM), -8.35% and -4.45% and 10%.
With `CC1C/C(=C\c2ccc(O)c(O)c2)C(=O)/C(=C/c2ccc(O)c(O)c2)C1` (stereo not drawn), the growth inhibition was 22% in assay [6] (setting [7]); 71% (active) in assay [6] (setting [8]); 52.4% in assay [6] (at 50.0 µM); 17% in assay [2] (setting [7]); 66% in assay [2] (setting [8]); 47.5% in assay [2] (at 50.0 µM). The growth inhibition in assay [3] (setting [7]) is 7%; in assay [3] (setting [8]), 65%; in assay [3] (at 50.0 µM), 41%; in assay [4] (setting [7]) it was 16%; in assay [4] (setting [8]), 67%; in assay [4] (at 50.0 µM), 19.9%. Besides, the growth inhibition in assay [5] (setting [7]) is 27%; in assay [5] (setting [8]), 84% (active); in assay [5] (at 50.0 µM) it was 21.6%.
On to `S=c1sc2ccccc2n1C=Nc1ccccc1`, for which the growth inhibition was -2% in assay [6] (setting [7]); 83% (active) in assay [6] (setting [8]); 98.9% (active) in assay [6] (at 50.0 µM); -1% in assay [2] (setting [7]); 96% (active) in assay [2] (setting [8]); 98.7% (active) in assay [2] (at 50.0 µM). Also, the growth inhibition in assay [3] (setting [7]) is -8%; in assay [3] (setting [8]) it was 81% (active); in assay [3] (at 50.0 µM), 96.2% (active); in assay [4] (setting [7]), -1%; in assay [4] (setting [8]), 96% (active); in assay [4] (at 50.0 µM), 99.1% (active). The growth inhibition is -2% in assay [5] (setting [7]), 79% (active) in assay [5] (setting [8]) and 98.3% (active) in assay [5] (at 50.0 µM).
Turning to `Clc1ccc(CN2CCN(Cc3ccc(Cl)cc3)C2c2ccc(Cl)cc2)cc1`, the growth inhibition in assay [6] (setting [7]) was 17%; in assay [6] (setting [8]) it was 66%; in assay [6] (at 50.0 µM), 21.9%; in assay [2] (setting [7]), 40%; in assay [2] (setting [8]), 92% (active); in assay [2] (at 50.0 µM), 53.5%. For the same compound, the growth inhibition in assay [3] (setting [7]) was 26%; in assay [3] (setting [8]) it was 55%; in assay [3] (at 50.0 µM), 69.4%; in assay [4] (setting [7]), 33%; in assay [4] (setting [8]) it was 83% (active); in assay [4] (at 50.0 µM) it was 28.1%. Also, the growth inhibition in assay [5] (setting [7]) is 28%; in assay [5] (setting [8]), 77% (active); in assay [5] (at 50.0 µM) it was 27.2%.
Turning to `Cc1cccc2c1C1c3c(C)cccc3C(O)CC1CC2O` (stereo not drawn), the growth inhibition in assay [6] (setting [7]) was 15%; in assay [6] (setting [8]) it was 3%; in assay [6] (at 50.0 µM) it was 36.5%; in assay [2] (setting [7]), -2%; in assay [2] (setting [8]), 45%; in assay [2] (at 50.0 µM), 42.4%. The growth inhibition in assay [3] (setting [7]) was -18%; in assay [3] (setting [8]), -1%; in assay [3] (at 50.0 µM), 30.1%; in assay [4] (setting [7]), -10%; in assay [4] (setting [8]), 4%; in assay [4] (at 50.0 µM), 33.5%. Moreover, the growth inhibition in assay [5] (setting [7]) was 1%; in assay [5] (setting [8]), 28%; in assay [5] (at 50.0 µM), 39.8%.
On to `CCCCOCN(CC(CC)CCCC)CC(CC)CCCC` (stereo not drawn), for which the growth inhibition in assay [6] (setting [7]) is 4%; in assay [6] (setting [8]), 15%; in assay [6] (at 50.0 µM) it was 26%; in assay [2] (setting [7]), 1%; in assay [2] (setting [8]), 29%; in assay [2] (at 50.0 µM), 73.4% (active). Moreover, the growth inhibition in assay [3] (setting [7]) was 4%; in assay [3] (setting [8]), 10%; in assay [3] (at 50.0 µM), 5.3%; in assay [4] (setting [7]), 1%; in assay [4] (setting [8]) it was 20%; in assay [4] (at 50.0 µM), 18.9%. The growth inhibition was -4% in assay [5] (setting [7]), 37% in assay [5] (setting [8]) and 52.1% in assay [5] (at 50.0 µM).
For the compound `Cc1ccc(C)c(NC(=O)CCC(=O)CC(=O)c2ccncc2)c1`, the growth inhibition in assay [1] (setting [7]) was 3%; in assay [1] (setting [8]), 4%; in assay [1] (at 50.0 µM), 7.45%; in assay [2] (setting [7]) it was 8%; in assay [2] (setting [8]), 4%; in assay [2] (at 50.0 µM) it was 16.8%. For the same compound, the growth inhibition in assay [3] (setting [7]) is -4%; in assay [3] (setting [8]), 3%; in assay [3] (at 50.0 µM), 1.25%; in assay [4] (setting [7]) it was -7%; in assay [4] (setting [8]), 4%; in assay [4] (at 50.0 µM), 10.7%. In addition, the results for the growth inhibition in assay [5] (setting [7]), in assay [5] (setting [8]) and in assay [5] (at 50.0 µM) were 0%, -1% and 24.1%, respectively.
`O=C1OC(C(O)CO)C(O)=C1O` (stereo not drawn): the growth inhibition is -17.1% and 7.7% and 12.5% in assay [6] (at 50.0 µM); -25.8% and 0.65% and -15.2% in assay [1] (at 50.0 µM); -4.15% and -7.6% and 14.5% in assay [2] (at 50.0 µM); -0.75% and -1.55% and 7.15% in assay [3] (at 50.0 µM); -1.7% and -0.25% and -0.3% in assay [4] (at 50.0 µM); 1.6% and 8.75% and 6.45% in assay [5] (at 50.0 µM).
As for `OCC(O)C(O)C(O)C(O)C(O)CO` (stereo not drawn), the growth inhibition in assay [6] (at 50.0 µM) is 1% and 8% and 21.3%; in assay [1] (at 50.0 µM), 0.1% and 6.15% and -9.7%; in assay [2] (at 50.0 µM) it was 16.6% and 21.1% and 25.2%; in assay [3] (at 50.0 µM), -45.4% and -8.8% and -1.35%; in assay [4] (at 50.0 µM), 17.6% and -3.1% and 37.1%; in assay [5] (at 50.0 µM) it was 10.2% and 22.1% and 10.4%.
